Screening results (PubChem)
TRHR PAM: allosterically enhances the human TRH receptor; TRHR cells, fluo-8 calcium fluorescence, EC20 TRH enhancement; actives 0.66% (n = 360,000); enhancement, % at 2 µM; AID 493056; in the data active = enhancement above about 30%
Target sequence (P34981 whole entry, looked up): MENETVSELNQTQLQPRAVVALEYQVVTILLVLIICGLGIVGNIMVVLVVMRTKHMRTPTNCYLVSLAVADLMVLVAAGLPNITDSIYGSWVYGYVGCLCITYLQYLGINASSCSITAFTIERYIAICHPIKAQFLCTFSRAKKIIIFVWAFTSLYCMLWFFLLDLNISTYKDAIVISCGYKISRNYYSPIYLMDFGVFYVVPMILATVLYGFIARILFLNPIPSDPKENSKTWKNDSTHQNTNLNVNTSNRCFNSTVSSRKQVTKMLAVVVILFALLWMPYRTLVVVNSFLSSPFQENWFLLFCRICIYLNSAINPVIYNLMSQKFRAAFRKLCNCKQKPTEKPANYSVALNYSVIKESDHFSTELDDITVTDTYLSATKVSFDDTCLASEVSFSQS
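Enhancer read-out: after compound pinning and an initial kinetic agonist-mode read, an EC20 of TRH (10 nM final) was injected and fluo-8 calcium signal (Ex 480/Em 530) followed at 1 s/cycle for 100 cycles in TRHR-expressing cells.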
D1 PAM: potentiators of human D1 dopamine receptor; P21728; HEK293 TREx D1 cells, calcium flux, dopamine EC20 potentiation; potentiation, % at 10 µM; actives 0.036% (n = 360,000); AID 504651; in the data active = potentiation above about 30%
GRP78 ERSR act: induces the endoplasmic reticulum stress response in human glioma cells; Potency, µM, hits mostly activators; U87-MG GRP78 promoter luciferase reporter, 16 h; actives 0.02% (n = 420,000); active = well fitted activation curve with a large enough effect; inconclusive = small, poorly fitted or top-dose-only effect; inactive = no such curve, though single readings can be large or run the other way; note: series mostly up to about 76 µM; nearly all actives have a fitted effect of over 35% in size
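Stably transfected U87-MG glioma cells carrying a GRP78-based luciferase sensor; 16 h compound incubation. Luminescence end-point read 10 min after Bright-Glo addition at room temperature.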
D1 antagonist: human D1 dopamine receptor antagonism | P21728 | HEK293 TREx D1 cells, calcium flux, dopamine EC80; active compounds read low | activity change, negative = inhibition, % at 10 µM | actives 3.2% (n = 360,000); in the data active = activity change below about -30%
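HEK293 T-REx cells expressing inducible, force-coupled D1 receptor; no-wash Ca dye, 30–90 min RT. Cmpd → 180 s read at 1 Hz → EC80 DA → 180 s read.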
D1 agonist: agonists of human D1 dopamine receptor | P21728 | actives 1% (n = 360,000) | activation, % at 2 µM | HEK293 T-REx D1 cells, calcium flux, agonist mode
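Tetracycline-induced HEK293 TREx D1 cells, force-coupled to calcium signalling, were dye-loaded with a no-wash calcium kit. Compound was pin-added after a 10 s baseline. Fluorescence was read kinetically at 1 cycle/s for 180 s, with calcium rises flagged as agonism.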
TRHR agonist: agonists of human TRH receptor; P34981; TRHR cells, calcium flux fluo-8, FDSS agonist mode; activation, % at 2 µM; actives 0.18% (n = 360,000); AID 493084
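Read-out: compound-evoked intracellular calcium rise in TRHR cells, fluo-8 dye, kinetic FDSS fluorescence at 1 s/cycle following a 10-cycle baseline. Cells cultured overnight before dye loading (30 min–1.5 h, RT).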
Large screens that a line does not name were inactive; ! = repeats disagree. Sampled rows, rich in hits. Any-hit rate of the full collection: about 4%. Cut-off read from the data, not from the text of the source, unless noted: active = activation above about 30%; inactive = the rest.

COc1ccc2c(c1)OC(C)CN(CCNC(=O)C1CCOC1)C2 (stereo unspecified)	none (no result: TRHR PAM, D1 PAM, D1 antagonist, D1 agonist, TRHR agonist)
Cc1ccccc1C(=O)NC1CCN(Cc2nnnn2CCc2ccccc2)CC1	none
Cc1ccc(CSCCNS(=O)(=O)c2ccc(C)cc2)cc1	D1 antagonist -40
COc1ccc(CCNc2oc(-c3ccccc3OC)nc2C#N)cc1	none
CC(NCC(O)COCCC12CC3CC(CC(C3)C1)C2)c1ccccc1 (stereo unspecified)	D1 agonist 169.5
CC(C)CSc1ccccc1NC(=O)c1sc2nc(-c3ccncc3)ccc2c1N	D1 antagonist -31
CCOC(=O)Cc1c(C)nc2cc(-c3ccc(C(C)(C)C)cc3)[nH]n2c1=O	none
Cc1ccc(S(=O)(=O)N2CCN(c3nc(-c4cccs4)nc4ncccc34)CC2)cc1	none (no result: TRHR PAM, D1 PAM, D1 antagonist, D1 agonist, TRHR agonist)
COc1ccc(S(=O)(=O)NCC2CCC(C(=O)NCCCN3CCCC3=O)CC2)cc1 (stereo unspecified)	none
O=C1CC(N2CCN(c3ccc(Cl)c(Cl)c3)CC2)C(=O)N1 (stereo unspecified)	D1 agonist 32.3
Cc1cc(C(=O)N2CCCC(N3CCN(Cc4ccc5c(c4)OCO5)CC3)C2)n[nH]1 (stereo unspecified)	none
Cc1nc2sccn2c1CN1Cc2ccccc2OC(c2ccccc2F)C1 (stereo unspecified)	none (no result: TRHR PAM, D1 PAM, D1 antagonist, D1 agonist, TRHR agonist)
CCOc1ccc(-c2nc3scc(-c4cccs4)c3c(=O)[nH]2)cc1	D1 antagonist -75
O=C(Nc1ccccc1)Nc1ccc2nnsc2c1	D1 agonist 33
N#C/C(=C/c1ccc(N2CCOCC2)o1)c1nc2ccccc2[nH]1	D1 agonist 64
CCc1cc(C(=O)Cc2cnn(-c3ccccc3)c2)c(O)cc1O	D1 agonist 38.1
C[C@@H]1CN([C@@H](C)CO)C(=O)CCCn2nncc2CO[C@@H]1CN(C)S(=O)(=O)c1cccs1	none (no result: TRHR PAM, D1 PAM, D1 antagonist, D1 agonist, TRHR agonist)
COCC(C)N1CC(O)=C(c2nc(-c3ccc(Cl)cc3)cs2)C1=N (stereo unspecified)	D1 antagonist -31
O=C(COC(=O)c1ccccc1NS(=O)(=O)c1cccs1)NC1CCCCC1	D1 antagonist -55
Cc1occc1C(=O)N/N=C/c1cnn(C)c1C	D1 antagonist -40
Cc1c(C(=O)N2CCOc3ccccc3C2)sc2ncnc(NCCCN3CCOCC3)c12	none (no result: TRHR PAM, D1 PAM, D1 antagonist, D1 agonist, TRHR agonist)
C/C=C/OC(=O)NC(c1ccccc1)[C@]1(C(C)=O)CCOC1=O (stereo partly specified)	none (no result: TRHR PAM, D1 PAM, D1 antagonist, D1 agonist, TRHR agonist)
C[C@@H]1[C@H](c2ccccc2)OCCS(=O)(=O)N1Cc1ccccc1F	none (no result: TRHR PAM, D1 PAM, D1 antagonist, D1 agonist, TRHR agonist)
COC(=O)CCC(=O)NNC(=O)c1cccc(Br)c1	D1 antagonist -38
O=S(=O)(Nc1nc2n(n1)C(c1ccccc1)C=C(c1ccc(Cl)cc1)N2)c1ccccc1 (stereo unspecified)	D1 agonist 32
COc1ccccc1C1N=C(Nc2nc3ccccc3o2)NC2=C1C(=O)CC(C)(C)C2 (stereo unspecified)	none (no result: TRHR PAM, D1 PAM, D1 antagonist, D1 agonist, TRHR agonist)
CN(C)S(=O)(=O)N(CC(=O)NCc1ccccc1)c1ccccc1	none
Fc1cc2[nH]c(=S)[nH]c2cc1Cl	D1 antagonist -41
CCc1nc2ccccc2n2c(-c3ccc(C)cc3)c3c(=O)n(C)c(=O)n(C)c3c12	none
Cc1cc(C)cc(C(=O)OCC(=O)Nc2cccc(S(=O)(=O)NC3=NCCCCC3)c2)c1	D1 antagonist -45.5
COc1ccc(NC(=O)CC2SC(=Nc3ccccc3)NC2=O)cc1 (stereo unspecified)	none
Nc1nc(N)c(Cc2ccc(Cl)cc2Cl)c(N)n1	none
O=C(Nc1ccc(-c2ccco2)cc1)C1CCCN(Cc2ccc(CO)o2)C1 (stereo unspecified)	none
CCCCCC[n+]1c(-c2ccccc2)csc1Nc1ccccc1	D1 antagonist -82.2
OC(COc1ccccc1)CN1CCN(Cc2ccc3c(c2)OCO3)CC1 (stereo unspecified)	none
COc1ccccc1NC(=O)c1nc(S(=O)(=O)Cc2ccccc2)ncc1Cl	D1 antagonist -38
COc1cc(C2c3[nH]c4ccccc4c3CC3C(=O)N4C(Cc5c([nH]c6ccccc56)C4c4cc(OC)c(OC)c(OC)c4)C(=O)N32)cc(OC)c1OC (stereo unspecified)	none (no result: TRHR PAM, D1 PAM, D1 antagonist, D1 agonist, TRHR agonist)
Cc1ccc2c(c1)C(c1ccccc1)N(C(=O)c1ccc(S(=O)(=O)N3CCCCC3)cc1)CC(=O)N2 (stereo unspecified)	D1 antagonist -48.0
COc1ccc(C(=O)N2CC(=O)Nc3ccc(C)cc3C2c2ccccc2)c(OC)c1 (stereo unspecified)	D1 antagonist -45.4
CCc1ccc([C@H]2[C@@H]3C(=O)C[C@@H]4C(=O)N(C5CCCCC5)C(=O)[C@@H]4[C@@H]3CN2S(=O)(=O)c2ccc(C)cc2)cc1	none (no result: TRHR PAM, D1 PAM, D1 antagonist, D1 agonist, TRHR agonist)
Cc1cc(O)c2c(C)c(CC(=O)NCc3ccccc3Cl)c(=O)oc2c1	D1 antagonist -35
Cc1ccc(C2C=C(c3ccccc3)Nc3nc(NS(=O)(=O)c4ccccc4)nn32)cc1 (stereo unspecified)	D1 agonist 31
CC(C)c1nnc(NC(=O)c2cccs2)s1	D1 antagonist -52.6
COc1ccc(N(CC(=O)NC2CCCCC2)C(=O)c2ccc(C)s2)cc1OC	TRHR PAM 31.8
O=C1CC(N2CCN(c3ccc(O)cc3)CC2)C(=O)N1Cc1cccs1 (stereo unspecified)	none
Cc1ccc(N(CC(=O)NC(C)C)C(=O)CCC(=O)Nc2nccs2)cc1C	none
O=S1(=O)c2ccccc2N(Cc2ccc(Cl)cc2)c2ccccc21	D1 agonist 32.2
CSc1ccc(CCNC(=O)CN2C(=O)c3cccnc3Oc3ccc(C)cc32)cc1	none
CS(=O)(=O)N1CCN(C(=O)c2ccc(Br)s2)CC1	D1 antagonist -32
Cc1cccc(-c2noc(CNC(=O)COc3ccccc3C)n2)c1	none
NC(=O)CC[C@H](NC(=O)c1ccc(F)cc1)C(=O)OCC(=O)NCc1ccc2c(c1)OCO2	none (no result: TRHR PAM, D1 PAM, D1 antagonist, D1 agonist, TRHR agonist)
COCC(=O)Nc1cc(C(=O)N2CCN(c3ccccc3)C(=O)C2)cc2nc(-c3ccccc3)n(C)c12	none (no result: TRHR PAM, D1 PAM, D1 antagonist, D1 agonist, TRHR agonist)
CN(C)CCCNc1cc(C(C)(C)C)nc2c(-c3ccccc3)cnn12	D1 agonist 58
O=C(Nc1ccc(F)c(Cl)c1)c1ccc2c(=O)n3c(nc2c1)CCCCC3	D1 antagonist -58.2
COc1cccc(-c2c(C(=O)N/N=C/c3ccncc3)nnn2-c2nonc2N)c1	none
Cc1cccc(NC(=O)CSc2nc(-c3cccs3)cc(C(F)(F)F)c2C#N)c1C	D1 agonist 49
COCCOC(=O)c1c(NC(=O)CNc2ccc(C)c(F)c2)sc(C(N)=O)c1C	none
Cc1cc(C(=O)N2CCN(c3ccc([N+](=O)[O-])cc3)CC2)n[nH]1	D1 antagonist -32
COc1ccc(CNC(=O)C(c2ccco2)N(C(=O)Cc2cccs2)c2cccnc2)cc1 (stereo unspecified)	D1 antagonist -35
O=[N+]([O-])c1ccc(N2CCN(Cc3cccc([N+](=O)[O-])c3)CC2)cc1	D1 antagonist -39.9
